# Compound activity as filed in PubChem BioAssay.
# ATXN viability: reduces viability in counter-screen for ATXN expression inhibitors. AID 651635. Potency, µM (top dose mostly 56.7 µM), usual class: cytotoxic. hit rate 0.49% among 400,000. S2 cells (HEK-293 line with an ATXN2-luciferase reporter) viability, CellTiter-Fluor protease fluorescence, 24 h; note: nearly all actives have a fitted effect of over 40% in size
# HT1080 IDH1KD tx: toxicity to HT-1080 IDH1 knockdown cells (counter line); Potency, µM (titrated, usually from 46.1 µM), for the others: at the highest dose activity, negative = toxicity, actives largely listed as cytotoxic; HT-1080 IDH1 knockdown viability, ATP luminescence, 48 h; hit rate 2% among 360,000;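 note: 0% = DMSO wells and -100% = cell-free medium wells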
#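 After a 2 h attachment period, IDH1KD HT-1080 cells took pin-transferred compound for 48 h at 37 °C; ATP-based luminescence after 10 min room-temperature reagent incubation reported viability.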
# ATXN2 expr inh: reduces ATXN2 reporter expression in HEK-293 cells | HEK-293 ATXN2-luciferase reporter, luminescence, 24 h | Potency, µM (series often up to 57 µM), for the others: at the top dose activity change, negative = inhibition, hits mostly inhibitors | hit rate 0.72% among 360,000; note: % is set by controls: 0 for no effect and ±100 for the full control effect; nearly all actives have a fitted effect of over 55% in size
#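 qHTS (up to 57 uM final) was run with 24 h compound exposure of reporter cells at 37 °C. Each well was multiplexed: SteadyGlo luminescence measured ATXN2-luciferase expression after a fluorogenic Gly-Phe-AFC viability readout (25 uM final).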
# KB-3-1 tox: KB-3-1 parental cell cytotoxicity. KB-3-1 viability, CellTiter-Glo ATP luminescence, 72 h. Potency, µM (titrated, usually from 46.1 µM), hits mostly cytotoxic. hit rate 1.4% among 400,000; note: % is set by controls: 0 for no effect and ±100 for the full control effect; nearly all actives have a fitted effect of over 60% in size
#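 Here the drug-naive KB-3-1 line serves as comparator for MDR sub-line selectivity; cells received compound titrations, 72 h at 37 °C, then CellTiter-Glo readout.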
# KB-V1 MDR tox: kills drug-selected multidrug resistant KB-V1 cells. KB-V1 MDR cells viability, CellTiter-Glo, 72 h. Potency, µM (highest dose often 46.1 µM), usual class: cytotoxic. hit rate 3.4% among 400,000; note: % is set by controls: 0 for no effect and ±100 for the full control effect; nearly all actives have a fitted effect of over 60% in size
#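 KB-V1 MDR subline cells in DMEM (phenol-red free, 10% FBS) exposed to compounds in qHTS concentration series for 72 h at 37 degrees C. Viability read by CellTiter-Glo luminescence; concentration-effect curves fitted after normalization and correction.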
# HT1080NT lethal: kills 2HG-producing HT-1080-NT fibrosarcoma cells. HT-1080-NT fibrosarcoma viability, CellTiter-Glo ATP luminescence, 48 h. Potency, µM (doses to about 46.1 µM), without a hit: at the top dose activity, negative = less viability, most hits filed as cytotoxic. hit rate 1.6% among 360,000;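 note: NT is the 2HG producing partner of a matched IDH1 knockdown line; 0% = DMSO-treated cells and -100% = media-only wells without cells; nearly all actives have a fitted effect of over 55% in size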
#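 Compounds were tested in concentration-response format on HT-1080-NT cells for 48 hours at 37 degrees C. Cell viability came from CellTiter-Glo luminescence; curves were classified by r2, response magnitude and activity.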
# Starred values were filed as active, the others as inactive; i = inactive; ? = inconclusive; nt = not tested or not shown; [ ] = dose if it differs, or a comment. In the library only some 6.2% were active in any assay of this set; here they are far more common. Calls come from the whole dose curve; as a rule, active = well fitted curve in the direction sought with a large enough effect; inconclusive = small, poorly fitted or top-dose-only effect, or another doubt; inactive = no such curve, though single readings can be large; an effect the other way counts as inactive or inconclusive. Potency is the fitted concentration of half-maximal effect.
SMILES,ATXN viability,HT1080 IDH1KD tx,ATXN2 expr inh,KB-3-1 tox,KB-V1 MDR tox,HT1080NT lethal
Cc1ccnc2cc(Cl)cc(Cl)c12,nt,nt,nt,i,i,nt
O=C(Nc1ccc2ccccc2c1)Nc1nnc(-c2ccccn2)s1,nt,nt,nt,?,i,nt
CCCC(=O)N1CCN(c2ccc(NC(=S)NC(=O)CC)cc2)CC1,i,2%,5%,i,23µM*,22%
O=C(/C=C/c1ccc2c(c1)OCO2)NCCSCc1c(Cl)cccc1Cl,i,?,-17%,i,?,-11%
COc1ccccc1Oc1nc2c(c(=O)n(C)c(=O)n2C)n1Cc1cccc(Br)c1,i,nt,-17%,?,i,nt
Cc1ccc(-c2nc3ccccc3s2)cc1S(=O)(=O)N1CCCC1,i,10µM*,11%,i,i,-41%
CCCCC1CCC(C(=O)N2CC(=O)Nc3ccc(C)cc3C2c2ccc(F)cc2)CC1 (stereo not drawn),?,nt,0%,i,?,nt
O=C(NCCOc1ccccc1Cl)C(=O)c1c[nH]c2ccccc12,nt,-21%,3%,i,?,-27%
CCCCc1c(-c2ccccc2OC)ncn1CCc1ccc(Cl)cc1,?,?,?,?,12µM*,?
CCCC(C)c1nc(C(N)=O)c2[nH]c(=O)n(-c3ccc(OC)c(OC)c3)c2n1 (stereo not drawn),i,-3%,-12%,i,5.8µM*,12%
CCOc1ccc(C=NNC(=O)c2cccc3ccccc23)cc1OCC,i,15%,10%,i,23µM*,-1%
O=C(N[C@@H]1c2ccccc2C2(CCN(C(=O)c3cc4ccccc4oc3=O)CC2)[C@H]1O)c1cccnc1,i,nt,nt,nt,nt,nt
Cc1ccc2c(c1)C(c1ccncc1)=NNC(c1ccccc1)=N2,i,15%,-25%,i,i,17%
Cc1cccc(-n2ncc3c(N4CCOCC4)ncnc32)c1,i,-3%,10µM*,i,?,-18%
CCc1nc2c(C#N)c(-c3ccc(Cl)cc3)ccn2n1,i,4%,1%,?,?,4%
Oc1ccc(N2CCN(c3ncnc4sc(-c5ccccc5)cc34)CC2)cc1,i,?,?,i,?,13µM*
CCOC(=O)CCc1ccc(NC(=O)/C=C/c2ccc([N+](=O)[O-])o2)cc1,8.4µM*,2.9µM*,?,?,?,8.2µM*
O=C(Nc1cccc(NC(=O)c2cc([N+](=O)[O-])ccc2Cl)n1)c1cc([N+](=O)[O-])ccc1Cl,nt,12µM*,nt,18µM*,15µM*,?
CCOc1ccccc1C(=O)NC(C)c1ccc2c(c1)OCO2 (stereo not drawn),i,?,-18%,?,9.2µM*,?
COc1cc(-c2cccc(Cl)c2)cc2c1OCCN(C(=O)CCn1ccc(C)n1)C2,i,nt,nt,nt,nt,nt
COc1ccc(Cl)c(-c2cc(C(=O)Nc3ccccc3)[nH]n2)c1,i,-20%,72%,i,i,?
COc1ccc(N2CCC(CNC(=O)Nc3ccccc3)C2)cc1 (stereo not drawn),i,8%,-21%,i,16µM*,1%
CC1=C(C(=O)N2CCCCCC2)CC(CC(=O)NCc2cccc3ccccc23)C(=O)N1CCC1=CCCCC1 (stereo not drawn),?,?,-31%,?,18µM*,?
COc1ccccc1-c1noc(-c2ccccc2C(=O)Nc2cccnc2)n1,i,-3%,3%,i,10µM*,-7%
CCOC(=O)c1ccccc1NS(=O)(=O)c1ccc(C)cc1,i,?,-21%,26µM*,?,-25%
SMILES,ATXN viability,HT1080 IDH1KD tx,ATXN2 expr inh,KB-3-1 tox,KB-V1 MDR tox,HT1080NT lethal
COC(=O)c1ccc(CNC(=O)c2nc(Cn3nc(C)c(Br)c3C)no2)cc1,i,nt,-17%,i,?,nt
CCCCCCC[n+]1ccc(/C=C/c2c(C)[nH]c3ccccc23)c2ccccc21,nt,nt,nt,8.2µM*,?,nt
CC(C)C(C)C=CC(C)C1CCC2C3=CC=C4CC(O)CCC4(C)C3CCC21C (stereo not drawn),nt,nt,4%,nt,nt,nt
CCn1c(C)c(P(c2ccccc2)c2ccccc2)[n+]2ccccc12,?,-8%,?,9.2µM*,i,-30%
Cc1ccc(CN2CCCCC2C(=O)Nc2ccc(Oc3cccnc3)cc2)o1 (stereo not drawn),?,-21%,-19%,5.2µM*,8.2µM*,?
Cc1oc(-c2ccc(-c3ccccc3)cc2)nc1CN(CCO)C(C)C,i,23µM*,34%,i,i,?
CCn1cc(CN2CCCC(C(=O)Nc3cccc(-c4cc5ccccc5[nH]4)c3)C2)cn1 (stereo not drawn),i,?,?,i,?,16µM*
O=S(=O)(c1ccc(Cl)cc1)N1CCN(S(=O)(=O)N2CCCCCC2)CC1,i,20%,2%[11.3 µM],i,i,10%
CN1CCN(c2ccc(CNS(=O)(=O)Cc3cccc(C(F)(F)F)c3)cc2)CC1,i,-22%,nt,?,?,18µM*
Cc1ccc(OCCSc2nc3ccccc3n2CC(=O)N2CCOCC2)cc1C,i,nt,2%,i,i,nt
C=CC[C@@H](CC(=O)N(CCO)Cc1ccccc1)C(=O)N[C@@H](COC(=O)[C@@H](CC=C)Cc1ccc(F)cc1)Cc1c[nH]c2ccccc12,?,?,-9%,?,?,?
COc1ccc(-c2csc(-c3nc(-c4ccc(Br)s4)cs3)n2)cc1F,i,nt,0%,i,i,nt
CC(=O)c1cccc(NC(=O)c2nc(-c3ccccc3)n(-c3cccc(Cl)c3)n2)c1,?,nt,-17%,i,i,nt
Cc1ncc2c(c1CNC(=O)c1ccc3c(c1)OCO3)CCN(C(=O)C1Cc3ccccc3O1)C2 (stereo not drawn),i,nt,nt,nt,nt,nt
Cc1ccccc1C(=O)N1CCN(c2ccc(NC(=O)c3cccnc3)cc2)CC1,i,-8%,-15%,i,?,-2%
Cc1cccc(C)c1NC(=O)C1(C)CCC(=O)N1CCCn1ccnc1 (stereo not drawn),i,5%,10%,i,i,?
Cc1ccc(/C=N/Nc2ccc3ccccc3n2)o1,nt,-23%,?,i,8.2µM*,-29%
C(=N\Nc1nc2ccccc2s1)/c1cccs1,i,11µM*,43%,i,?,10µM*
CN1CCN(C(=O)C(=O)Nc2c3c(nn2-c2cccc(Cl)c2)CSC3)CC1,i,nt,9%,i,i,nt
O=C(Nc1cccc(S(=O)(=O)NC2=NCCC2)c1)c1cc(-c2ccccn2)nc2ccccc12,i,?,-12%,i,i,23µM*
